The results in this text go back to ChEMBL document CHEMBL1961873, “Compounds: GSK PKIS; Assays: Nanosyn kinase panel” (2012).

Molecules are shown by their SMILES.

Assay [1] concerns the target Sphingosine kinase 1 (Homo sapiens) (UniProt Q9NYA1). As to conditions: at 1 µM.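 Further: mean SPHK1 inhibition value reported from the GSK PKIS kinase panel screen.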
The target of assay [2] is T1, Sphingosine kinase 2 (Homo sapiens) (UniProt Q9NRA0).
T1 sequence (whole entry): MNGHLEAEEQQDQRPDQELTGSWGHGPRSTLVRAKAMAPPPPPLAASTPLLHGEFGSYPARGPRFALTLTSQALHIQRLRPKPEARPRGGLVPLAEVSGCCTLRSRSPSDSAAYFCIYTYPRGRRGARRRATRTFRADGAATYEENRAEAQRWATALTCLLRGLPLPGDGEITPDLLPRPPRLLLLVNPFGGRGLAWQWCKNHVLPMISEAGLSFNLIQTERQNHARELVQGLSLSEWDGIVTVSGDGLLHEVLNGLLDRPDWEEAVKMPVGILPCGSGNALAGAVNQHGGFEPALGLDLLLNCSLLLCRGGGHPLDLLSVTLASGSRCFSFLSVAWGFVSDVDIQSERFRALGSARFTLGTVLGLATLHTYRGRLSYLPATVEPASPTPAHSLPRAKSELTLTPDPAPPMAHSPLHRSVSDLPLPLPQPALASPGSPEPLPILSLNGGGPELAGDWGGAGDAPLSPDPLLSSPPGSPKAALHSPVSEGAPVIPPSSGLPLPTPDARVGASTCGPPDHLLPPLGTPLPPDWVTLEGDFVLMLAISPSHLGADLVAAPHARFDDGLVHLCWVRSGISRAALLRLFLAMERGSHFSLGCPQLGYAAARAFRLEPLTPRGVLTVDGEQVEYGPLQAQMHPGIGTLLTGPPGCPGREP
As to conditions: at 0.1 µM.

Assay [3] concerns the target T1, Sphingosine kinase 2 (Homo sapiens). To be noted: at 1 µM.
Assay [4] concerns the target Casein kinase II subunit alpha (Homo sapiens) (UniProt P68400). To be noted: at 0.1 µM.
The target is the same in assay [5]. As to conditions: at 1 µM.
Assay [6] has as its target T2, Inhibitor of nuclear factor kappa-B kinase subunit alpha (Homo sapiens) (UniProt O15111).
T2 sequence (whole entry): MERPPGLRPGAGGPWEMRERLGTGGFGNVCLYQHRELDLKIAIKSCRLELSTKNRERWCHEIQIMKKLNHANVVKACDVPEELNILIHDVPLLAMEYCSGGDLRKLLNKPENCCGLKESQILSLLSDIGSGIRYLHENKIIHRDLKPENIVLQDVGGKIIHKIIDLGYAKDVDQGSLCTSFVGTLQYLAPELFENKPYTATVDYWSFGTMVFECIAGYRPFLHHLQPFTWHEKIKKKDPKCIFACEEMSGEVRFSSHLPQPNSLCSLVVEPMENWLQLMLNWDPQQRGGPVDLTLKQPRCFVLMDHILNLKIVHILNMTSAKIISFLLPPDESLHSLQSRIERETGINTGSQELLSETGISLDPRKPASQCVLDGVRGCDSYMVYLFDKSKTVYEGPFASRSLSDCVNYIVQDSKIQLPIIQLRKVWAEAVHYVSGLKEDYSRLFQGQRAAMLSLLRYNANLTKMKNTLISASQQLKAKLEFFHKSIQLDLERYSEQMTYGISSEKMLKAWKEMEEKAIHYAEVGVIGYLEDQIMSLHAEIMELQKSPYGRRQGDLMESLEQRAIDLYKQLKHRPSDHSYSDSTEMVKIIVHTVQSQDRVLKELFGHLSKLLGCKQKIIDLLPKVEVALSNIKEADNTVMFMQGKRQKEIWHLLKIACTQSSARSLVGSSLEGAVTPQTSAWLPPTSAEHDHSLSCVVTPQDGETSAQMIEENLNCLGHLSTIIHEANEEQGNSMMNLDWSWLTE
To be noted: at 0.1 µM.

Assay [7] deals with T2, Inhibitor of nuclear factor kappa-B kinase subunit alpha (Homo sapiens). To be noted: at 1 µM.
Assay [8] deals with T3, Inhibitor of nuclear factor kappa-B kinase subunit beta (Homo sapiens) (UniProt O14920).
T3 sequence (whole entry): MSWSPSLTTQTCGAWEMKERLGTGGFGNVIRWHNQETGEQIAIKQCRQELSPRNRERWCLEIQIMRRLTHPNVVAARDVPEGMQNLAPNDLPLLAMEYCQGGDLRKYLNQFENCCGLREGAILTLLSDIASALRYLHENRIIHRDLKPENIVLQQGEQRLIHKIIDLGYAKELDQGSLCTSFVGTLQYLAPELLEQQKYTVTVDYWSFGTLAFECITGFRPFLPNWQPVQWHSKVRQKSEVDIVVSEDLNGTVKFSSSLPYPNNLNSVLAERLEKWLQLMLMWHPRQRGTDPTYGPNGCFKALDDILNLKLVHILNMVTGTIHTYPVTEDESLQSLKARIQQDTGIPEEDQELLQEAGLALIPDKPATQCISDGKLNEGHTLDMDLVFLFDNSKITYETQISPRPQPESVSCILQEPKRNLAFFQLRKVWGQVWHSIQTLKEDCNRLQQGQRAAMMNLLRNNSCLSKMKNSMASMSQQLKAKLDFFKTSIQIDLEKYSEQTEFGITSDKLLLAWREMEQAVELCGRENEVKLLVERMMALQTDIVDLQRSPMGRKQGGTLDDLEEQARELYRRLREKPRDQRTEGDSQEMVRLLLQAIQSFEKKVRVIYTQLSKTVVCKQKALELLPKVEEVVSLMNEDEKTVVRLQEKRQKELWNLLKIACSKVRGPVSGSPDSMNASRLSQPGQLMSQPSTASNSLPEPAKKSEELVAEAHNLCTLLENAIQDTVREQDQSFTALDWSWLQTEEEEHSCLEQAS
As to conditions: at 0.1 µM.

Assay [9] addresses T3, Inhibitor of nuclear factor kappa-B kinase subunit beta (Homo sapiens). As to conditions: at 1 µM.
The target of assay [10] is T4, Inhibitor of nuclear factor kappa-B kinase subunit epsilon (Homo sapiens) (UniProt Q14164).
T4 sequence (whole entry): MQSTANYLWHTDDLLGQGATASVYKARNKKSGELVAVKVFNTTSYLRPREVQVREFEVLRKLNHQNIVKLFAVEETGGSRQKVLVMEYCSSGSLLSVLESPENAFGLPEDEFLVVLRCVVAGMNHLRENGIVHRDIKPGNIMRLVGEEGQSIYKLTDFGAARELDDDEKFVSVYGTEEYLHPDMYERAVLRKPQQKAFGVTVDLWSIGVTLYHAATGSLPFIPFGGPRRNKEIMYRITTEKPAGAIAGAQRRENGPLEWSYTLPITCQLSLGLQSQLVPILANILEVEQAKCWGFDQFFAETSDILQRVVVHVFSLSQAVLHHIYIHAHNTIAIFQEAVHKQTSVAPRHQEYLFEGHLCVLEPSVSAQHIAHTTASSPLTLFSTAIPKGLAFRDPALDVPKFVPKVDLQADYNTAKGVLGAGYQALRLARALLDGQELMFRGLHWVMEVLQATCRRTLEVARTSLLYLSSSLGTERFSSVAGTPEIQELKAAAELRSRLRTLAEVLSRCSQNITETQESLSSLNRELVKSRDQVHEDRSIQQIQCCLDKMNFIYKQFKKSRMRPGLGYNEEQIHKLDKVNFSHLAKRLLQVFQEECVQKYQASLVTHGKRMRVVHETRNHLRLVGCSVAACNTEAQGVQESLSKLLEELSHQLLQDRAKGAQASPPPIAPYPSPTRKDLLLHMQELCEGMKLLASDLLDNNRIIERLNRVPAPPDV
As to conditions: at 0.1 µM.

Assay [11] addresses T4, Inhibitor of nuclear factor kappa-B kinase subunit epsilon (Homo sapiens). To be noted: at 1 µM.
Assay [12] deals with T5, Serine/threonine-protein kinase Nek1 (Homo sapiens) (UniProt Q96PY6).
T5 sequence (whole entry): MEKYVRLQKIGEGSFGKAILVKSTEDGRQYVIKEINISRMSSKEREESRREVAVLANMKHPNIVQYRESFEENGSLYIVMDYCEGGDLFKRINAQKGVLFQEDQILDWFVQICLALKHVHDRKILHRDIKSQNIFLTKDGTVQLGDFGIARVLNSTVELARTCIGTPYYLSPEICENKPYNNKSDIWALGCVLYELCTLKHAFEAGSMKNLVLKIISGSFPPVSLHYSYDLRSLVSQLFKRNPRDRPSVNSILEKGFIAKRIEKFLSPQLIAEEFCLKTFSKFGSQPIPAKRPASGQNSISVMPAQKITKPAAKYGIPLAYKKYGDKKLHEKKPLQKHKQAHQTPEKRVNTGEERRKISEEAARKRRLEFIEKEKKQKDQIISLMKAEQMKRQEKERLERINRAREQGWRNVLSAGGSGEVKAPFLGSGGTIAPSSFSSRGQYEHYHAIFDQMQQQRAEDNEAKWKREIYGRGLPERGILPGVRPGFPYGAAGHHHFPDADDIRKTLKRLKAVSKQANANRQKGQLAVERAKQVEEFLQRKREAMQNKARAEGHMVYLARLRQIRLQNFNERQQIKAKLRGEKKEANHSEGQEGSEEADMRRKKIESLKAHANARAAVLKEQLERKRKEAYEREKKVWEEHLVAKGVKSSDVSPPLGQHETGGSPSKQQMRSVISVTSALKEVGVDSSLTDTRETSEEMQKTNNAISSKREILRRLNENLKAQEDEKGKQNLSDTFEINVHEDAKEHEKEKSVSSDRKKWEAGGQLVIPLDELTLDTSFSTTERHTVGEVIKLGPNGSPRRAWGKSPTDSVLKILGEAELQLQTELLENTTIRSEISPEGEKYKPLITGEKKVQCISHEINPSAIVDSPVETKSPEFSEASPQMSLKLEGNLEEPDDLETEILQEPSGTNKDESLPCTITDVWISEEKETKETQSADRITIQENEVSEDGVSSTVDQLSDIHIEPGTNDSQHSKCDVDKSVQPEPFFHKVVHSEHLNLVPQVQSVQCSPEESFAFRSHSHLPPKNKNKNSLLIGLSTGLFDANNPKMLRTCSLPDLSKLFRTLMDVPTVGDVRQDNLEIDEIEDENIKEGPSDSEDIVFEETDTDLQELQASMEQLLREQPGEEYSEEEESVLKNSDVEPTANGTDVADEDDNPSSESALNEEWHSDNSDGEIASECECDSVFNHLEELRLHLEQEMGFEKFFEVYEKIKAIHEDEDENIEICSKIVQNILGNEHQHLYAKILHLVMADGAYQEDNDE
As to conditions: at 0.1 µM.

Assay [13] deals with T5, Serine/threonine-protein kinase Nek1 (Homo sapiens). To be noted: at 1 µM.
Assay [14] addresses T6, Serine/threonine-protein kinase Nek2 (Homo sapiens) (UniProt P51955).
T6 sequence (whole entry): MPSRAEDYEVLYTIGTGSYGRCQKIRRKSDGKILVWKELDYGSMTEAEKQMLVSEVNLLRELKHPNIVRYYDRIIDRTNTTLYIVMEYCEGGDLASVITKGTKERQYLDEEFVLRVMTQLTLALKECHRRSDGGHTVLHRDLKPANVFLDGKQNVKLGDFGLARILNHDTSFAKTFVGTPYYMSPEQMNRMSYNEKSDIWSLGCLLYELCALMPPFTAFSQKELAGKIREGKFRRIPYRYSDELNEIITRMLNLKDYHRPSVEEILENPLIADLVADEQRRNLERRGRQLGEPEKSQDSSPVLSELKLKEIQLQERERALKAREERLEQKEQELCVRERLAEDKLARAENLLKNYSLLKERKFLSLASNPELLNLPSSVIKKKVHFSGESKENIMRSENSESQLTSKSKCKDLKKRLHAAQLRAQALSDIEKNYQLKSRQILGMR
To be noted: at 0.1 µM.

Assay [15] concerns the target T6, Serine/threonine-protein kinase Nek2 (Homo sapiens). To be noted: at 1 µM.
For assay [16], the target named is Serine/threonine-protein kinase Nek6 (Homo sapiens) (UniProt Q9HC98). To be noted: at 0.1 µM.
Serine/threonine-protein kinase Nek6 (Homo sapiens), sequence (Q9HC98 whole entry): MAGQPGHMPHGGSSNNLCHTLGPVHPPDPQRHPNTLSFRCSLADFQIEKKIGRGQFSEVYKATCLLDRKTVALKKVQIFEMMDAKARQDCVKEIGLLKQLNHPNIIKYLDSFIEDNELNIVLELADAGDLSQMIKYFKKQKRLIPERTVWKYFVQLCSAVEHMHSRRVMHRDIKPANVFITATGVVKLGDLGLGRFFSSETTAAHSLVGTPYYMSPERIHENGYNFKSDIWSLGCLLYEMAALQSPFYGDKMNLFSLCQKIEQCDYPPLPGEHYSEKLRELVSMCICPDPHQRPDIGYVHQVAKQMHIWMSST
Assay [17] has the same target. To be noted: at 1 µM.
Assay [18] concerns the target Serine/threonine-protein kinase Nek7 (Homo sapiens) (UniProt Q8TDX7). To be noted: at 0.1 µM.
For assay [19] the target is unchanged. As to conditions: at 1 µM.
In assay [20] the target is T7, Serine/threonine-protein kinase Nek9 (Homo sapiens) (UniProt Q8TD19).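 Further: reported value is the mean percent inhibition of NEK9.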
T7 sequence (whole entry): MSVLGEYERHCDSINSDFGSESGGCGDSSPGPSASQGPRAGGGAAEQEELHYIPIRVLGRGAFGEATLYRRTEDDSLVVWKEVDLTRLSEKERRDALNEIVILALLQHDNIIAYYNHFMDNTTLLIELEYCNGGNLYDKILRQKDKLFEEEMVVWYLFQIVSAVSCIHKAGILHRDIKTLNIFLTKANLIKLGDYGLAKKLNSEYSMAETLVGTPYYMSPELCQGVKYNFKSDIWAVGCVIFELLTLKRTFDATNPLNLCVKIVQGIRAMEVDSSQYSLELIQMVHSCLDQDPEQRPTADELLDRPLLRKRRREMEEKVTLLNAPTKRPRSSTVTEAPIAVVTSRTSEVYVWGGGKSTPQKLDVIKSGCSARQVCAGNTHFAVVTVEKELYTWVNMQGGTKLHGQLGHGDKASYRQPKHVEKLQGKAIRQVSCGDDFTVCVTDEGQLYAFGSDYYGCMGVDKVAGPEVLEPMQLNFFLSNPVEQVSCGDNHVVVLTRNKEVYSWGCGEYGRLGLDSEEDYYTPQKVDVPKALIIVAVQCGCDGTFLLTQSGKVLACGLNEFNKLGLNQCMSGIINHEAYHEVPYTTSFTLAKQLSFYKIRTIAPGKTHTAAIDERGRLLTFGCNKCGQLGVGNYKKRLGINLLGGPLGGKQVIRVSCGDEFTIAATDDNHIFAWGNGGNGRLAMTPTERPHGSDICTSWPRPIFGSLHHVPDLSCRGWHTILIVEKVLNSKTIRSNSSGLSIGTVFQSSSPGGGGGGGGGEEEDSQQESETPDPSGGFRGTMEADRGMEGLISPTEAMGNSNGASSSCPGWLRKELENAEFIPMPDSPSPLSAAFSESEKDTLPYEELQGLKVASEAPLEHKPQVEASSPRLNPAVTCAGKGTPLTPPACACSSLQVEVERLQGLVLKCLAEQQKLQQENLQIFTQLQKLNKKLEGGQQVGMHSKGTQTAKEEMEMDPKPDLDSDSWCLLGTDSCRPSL
To be noted: at 0.1 µM.

As a reminder, the inhibition is the drop in the measured response relative to a control, in per cent.

Casein kinase II subunit alpha (Homo sapiens), sequence (P68400 whole entry, looked up): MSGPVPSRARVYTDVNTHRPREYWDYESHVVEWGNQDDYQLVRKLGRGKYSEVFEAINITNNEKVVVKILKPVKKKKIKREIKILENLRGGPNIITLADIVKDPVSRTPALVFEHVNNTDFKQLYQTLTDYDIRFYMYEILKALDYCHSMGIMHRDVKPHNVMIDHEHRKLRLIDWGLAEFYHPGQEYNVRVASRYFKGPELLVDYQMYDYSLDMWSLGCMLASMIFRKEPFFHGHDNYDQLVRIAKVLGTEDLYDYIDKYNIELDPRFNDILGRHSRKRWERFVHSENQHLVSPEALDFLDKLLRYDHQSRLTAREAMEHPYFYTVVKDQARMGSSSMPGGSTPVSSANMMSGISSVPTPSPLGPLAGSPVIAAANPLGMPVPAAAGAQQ
Serine/threonine-protein kinase Nek7 (Homo sapiens), sequence (Q8TDX7 whole entry, looked up): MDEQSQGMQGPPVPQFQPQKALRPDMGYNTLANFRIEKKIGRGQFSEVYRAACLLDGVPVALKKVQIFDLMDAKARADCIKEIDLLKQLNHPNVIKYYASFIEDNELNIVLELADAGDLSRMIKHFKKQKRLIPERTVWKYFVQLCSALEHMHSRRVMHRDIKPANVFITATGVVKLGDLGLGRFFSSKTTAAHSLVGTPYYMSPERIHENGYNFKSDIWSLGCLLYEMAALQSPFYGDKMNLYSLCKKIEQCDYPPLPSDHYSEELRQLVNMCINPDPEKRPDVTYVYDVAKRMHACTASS
Sphingosine kinase 1 (Homo sapiens), sequence (Q9NYA1 whole entry): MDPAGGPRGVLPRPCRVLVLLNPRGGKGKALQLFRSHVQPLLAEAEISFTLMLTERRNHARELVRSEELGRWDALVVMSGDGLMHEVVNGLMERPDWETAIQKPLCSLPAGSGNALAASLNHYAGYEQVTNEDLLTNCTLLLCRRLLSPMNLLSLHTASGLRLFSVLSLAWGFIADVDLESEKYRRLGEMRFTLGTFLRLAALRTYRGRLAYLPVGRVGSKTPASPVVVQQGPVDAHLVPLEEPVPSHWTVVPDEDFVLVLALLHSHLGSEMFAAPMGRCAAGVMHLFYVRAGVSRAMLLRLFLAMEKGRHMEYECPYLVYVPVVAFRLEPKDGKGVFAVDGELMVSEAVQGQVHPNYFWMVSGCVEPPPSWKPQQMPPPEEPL

As to `NC(=O)c1sc(-n2cnc3cc(C(F)(F)F)ccc32)cc1OCc1ccccc1Br`, the inhibition in assay [1] was 0.07%; in assay [2], -0.95%; in assay [3], 0%; in assay [4], -1.01%; in [5], 2.21%; in assay [6] it was 2.77%. For the same molecule, the inhibition is 2.85% in [7]; 3.87% in assay [8]; 2.52% in [9]; 3.08% in assay [10]; 3.62% in [11]; 1.03% in assay [12]. In addition, the inhibition in assay [13] is 1.9%; in assay [14], 2.62%; in [15], 3.63%; in [16], -1.58%; in assay [17], -0.03%; in assay [18], -3.9%. Further, the inhibition turned out to be 3.69% in assay [19] and 8.36% in [20].
